# Screen size: about 48,000 compounds; about 13,000 (27%) showed an effect of 50% or more. The list shows a part of the results.
# Tested on: Wolbachia pipientis
# Assay: Anti-Wolbachia Cell-Based Screen
# Format: functional
# Parameters: scale not given: in the data most compounds retested in dose-response had high values
# Conditions: 5 µM
row,SMILES,Percent Effect [%]
1,CS(=O)(=O)N1CCC(C(=O)NC(Cc2ccsc2)c2cccnc2)CC1 (stereo not drawn),127.1
2,CCC(CC)C(=O)NCC1(NC(C)c2ccccc2)CCOCC1 (stereo not drawn),-13.17
3,O=C(NCC1(O)CCSC1)c1ccoc1 (stereo not drawn),12.35
4,Cl.O=C(NCCn1nc(C2CCNC2)c2cccnc21)c1ccccc1 (stereo not drawn),112
5,CC(=O)NCCN1CCC(c2cccs2)CC1,-11.86
6,COc1ccc(Cl)cc1C(=O)N1C[C@@H](NC(=O)N(C)C)[C@H](C(C)C)C1,96.11
7,O=C(NC[C@H]1CCCC[C@H]1O)c1cccc2[nH]c(-c3ccco3)nc12,127.5
8,CCc1c(C)nc2ccccc2c1N1CCC(O)CC1,26.44
9,CCNC(=O)[C@@H]1CCCN1[C@@H](C(=O)NC)C1CC1.Cl,7.785
10,Cc1cccc(=O)n1CCCNc1ncnc2c1CCNCC2,-13.78
11,CC(C)SCC(=O)N1CCc2c(nc(N(C)C)nc2N(C)C)C1,-6.369
12,Cc1cccnc1NCCNC(=O)C1CCN(C(=O)N(C)C)CC1,-7.872
13,Cc1n[nH]cc1CNC(C(=O)N1CCCCC1)c1ccccc1 (stereo not drawn),2.279
14,CC(=O)N1CC[C@@H]2CN(Cc3ccncc3)S(=O)(=O)[C@@H]2CC1.O=C(O)C(F)(F)F,-10.18
15,COC(=O)N1CCc2ccccc2C1C(=O)NCc1nc(C)no1 (stereo not drawn),2.573
16,Cn1ccnc1CN1CCN2C[C@H](Oc3ccccc3)C[C@H]2C1.O=C(O)C(F)(F)F.O=C(O)C(F)(F)F,-6.794
17,CN(C)S(=O)(=O)N1CCCC1c1cccc(-n2ccnc2)n1 (stereo not drawn),119.1
18,O=C1C[C@H]2CC[C@@H](CN1)N2C(=O)CCc1ccccc1,110.6
19,CC(=O)NCc1ccc(C(=O)N2CCCC2c2cnn(C)c2)s1 (stereo not drawn),110.6
20,Cc1nn(C)c(Cl)c1C1CCCN1CCc1ccccn1 (stereo not drawn),5.429
21,COc1ccc(CNC(C)c2ccc3[nH]c(=O)[nH]c3c2)cc1 (stereo not drawn),1.768

row,SMILES,Percent Effect [%]
1,CN(C)S(=O)(=O)N1CCCC(c2cccc(Cc3ccccc3F)n2)C1 (stereo not drawn),93.31
2,CN(C)CCNC(=O)c1nc2c(o1)CN(c1ncccn1)C2,-6.07
3,O=C(c1ccc(F)cc1F)N1CC[C@H](O)[C@@H](N2CCOCC2)CC1,0.4748
4,O=C1CCC2(CCCN(C(=O)c3ccc[nH]3)C2)CN1CCc1c[nH]cn1 (stereo not drawn),-3.691
5,Cn1ccc2c(-c3cc(N4CCOCC4)ncn3)ccnc21,96.13
6,Cc1ncnc2c1CCN(C(=O)c1ccnnc1)CC2,-1.373
7,Cc1nn(C)cc1-c1ccnc(N2CCCN(CC(C)C)CC2)n1,87.41
8,Cc1cc(CN2C[C@@H]3CN(C(=O)c4cccn4C)CCO[C@@H]3C2)no1.O=C(O)C(F)(F)F,9.61
9,c1cc(-c2cnc(NC3CC3)nc2[C@H]2CCCO2)ccn1,171.5
10,COc1ccc(N(Cc2ccco2)C(=O)C2CCCO2)cc1F (stereo not drawn),12.44
11,O=c1[nH]c(N2CCCCC2)nc2c1CCN(Cc1cccnc1)C2,95.47
12,CNC(=O)[C@H]1C[C@@H]2CN(S(=O)(=O)c3ccccc3)C[C@@H]2N1C.O=C(O)C(F)(F)F,-12.02
13,O=C(O)C(F)(F)F.O=C(c1cnccn1)N1CCCC2(CCN(Cc3ccc(F)cc3)C2)C1 (stereo not drawn),8.086
14,CCOCCCNC(=O)Cc1cccc(F)c1,2.614
15,CCCS(=O)(=O)N1Cc2nccn2CC(Cn2cncn2)C1 (stereo not drawn),104.9
16,O=C(c1cscn1)N1CCCC(n2cncn2)C1 (stereo not drawn),88.79
17,CC(Nc1cccc(CN2CCOC2=O)c1)C(=O)Nc1ccccc1F (stereo not drawn),-4.647
18,CN(C)CC1CCCCN1C(=O)c1ccc(N2CCOCC2)cc1 (stereo not drawn),108.2
19,CCS(=O)(=O)Nc1ccc2[nH]c(C3CCC3)nc2c1,5.664
20,COc1cccc(CCC2CCCN(C(C)=O)C2)c1 (stereo not drawn),-117.1
21,O=C1CN(c2ccc(CNC(=O)c3cccnc3O)cc2F)CCN1,-18.4

row,SMILES,Percent Effect [%]
1,Cn1cc(NS(=O)(=O)c2ccc(OC(F)(F)F)cc2)ccc1=O,-16.2
2,Cn1ccnc1CN1CCC2(CC1)CC(Oc1cccnc1)C2.O=C(O)C(F)(F)F.O=C(O)C(F)(F)F,-13.8
3,CC(C)CN1CCCn2nc(CNC(=O)c3cccnc3O)cc2C1,-4.035
4,COCCOC(=O)N1CCN2C[C@@H](CO)[C@H](c3ccccc3)[C@H]2C1,99.06
5,Cc1cccnc1NC(=O)C1CCN(C(C)C(=O)NC(C)(C)C)CC1 (stereo not drawn),-8.313
6,O=C(O)C(F)(F)F.O=C1[C@H]2CN(S(=O)(=O)C3CC3)C[C@H]2CN1Cc1cccnc1,124.6
7,CS(=O)(=O)N1CCCC1c1cccc(Cc2ccccc2F)n1 (stereo not drawn),107.7
8,Cc1noc(CCCC(=O)N2CCNC(=O)C2)n1,-6.568
9,c1ccc(-c2nc(CNC3CCc4ncnn4C3)no2)cc1 (stereo not drawn),109.8
10,O=C(Cn1cccnc1=O)NCCc1ccc2c(c1)OCCO2,1.93
11,Cc1noc(C)c1CNC(=O)N1CCCC(C)CC1 (stereo not drawn),-2.86
12,CCCOc1ccccc1C(N)CC(C)C (stereo not drawn),-0.2003
13,Cn1ccc(CN2CCCC2c2ccc3c(c2)OCCCO3)cc1=O (stereo not drawn),3.687
14,O=C(CCc1cn[nH]c1)N1C[C@@H](CN2CCOCC2)C[C@H](CO)C1,10.13
15,Cc1ccc(O)c(C(=O)N2CCC(CN3CCCCCC3)CC2)c1,5.424
16,O=C1N(Cc2cccc(F)c2F)CCCC1(O)CNCc1ccccc1 (stereo not drawn),16.03
17,c1cnc(N2CCC3(CCCN(CC4CCCCC4)C3)C2)cn1 (stereo not drawn),13.44
18,Cc1nc2ccccc2nc1NCc1nnc2n1CCC2,-17.33
19,CO[C@@H]1CCN(C(=O)Cc2ccsc2)[C@H]1Cc1cccnc1.O=C(O)C(F)(F)F,94.83
20,O=C(C1CCOC1)N1CCC2(CC1)COCCN(Cc1ccncc1)C2.O=C(O)C(F)(F)F.O=C(O)C(F)(F)F (stereo not drawn),-2.392
21,CCOCCC(=O)Nc1cc(C(N)=O)ccc1N1CCCC(C)C1 (stereo not drawn),-3.919

# Reference: ChEMBL document CHEMBL3988442, “University of Dundee, Small-Polar-MMV Screening Library” (2021)
